Hit rate of the full screen: of about 400,000 compounds, about 13,000 (3.2%) were called active. Roughly 18% stayed inconclusive and do not appear here. The sample as a whole holds a higher share of actives than the screen did. A number with no mark means an inactive call. Calls follow the shape of the dose curve; as a rule, active = well fitted cell-killing curve with a large enough effect; inconclusive = small, poorly fitted or top-dose-only effect, or effect the other way; inactive = flat fitted curve, though single readings scatter.
experiment: qHTS assay for MDR1-selective chemotherapeutics: Primary screen using the drug-selected MDR subline cells KB-V1; settings: KB-V1 MDR cells viability, CellTiter-Glo, 72 h; series mostly up to 46.1 µM; activity change, negative = cytotoxicity: at the top concentration; also: nearly all actives have a fitted effect of over 60% in size
From the text: A prime difficulty in effectively treating cancer is the development of cellular resistance to multiple structurally unrelated anticancer drugs, a phenomenon known as multidrug resistance (MDR). […] Numerous strategies to overcome P-gp-mediated MDR have been explored, including the design of drugs that evade recognition and efflux, and development of inhibitors to block efflux and restore drug accumulation. […] An alternative approach is to exploit resistance by identifying drugs that target MDR cells over the non-resistant parental cells from which they were selected. […] The development of MDR1-selective agents represents a new strategy for resolving multidrug resistance, as it remains a long-standing clinical challenge for cancer chemotherapy.
Our goal is to identify compounds that selectively kill P-gp-expressing MDR cells. We will identify MDR1-selective compounds by comparing toxicity of compounds in the screening library against parental, drug-naive (KB-3-1) adenocarcinoma cells as well as their drug-selected MDR sub-line (KB-V1). The differential toxicity of compounds against these two cell lines will be used to identify MDR1-selective compounds, whose cytotoxicity is potentiated, rather than diminished, by P-gp expression. This assay will be utilized to conduct a quantitative high-throughput screen (qHTS) in collaboration with the NIH Chemical Genomics Center to identify selective agents, and probe hits arising from the screen will be validated using secondary assays and characterized through a well-established follow-up research program. This screen was run against the entire NCGC library collection of about 400,000 compounds.
NIH Molecular Libraries Probe Production Network [MLPCN]
NIH Chemical Genomics Center [NCGC]
PI: Michael Gottesman, National Cancer Institute, NIH
Briefly, 5 microL of media containing either KB-V1 cells (columns 1-2, 4-48) are dispensed into Greiner white, treated solid-bottom 1536-well assay plates (media-only control is added to column 3). Compounds are then transferred via Kalypsys pin tool equipped with 1536-pin array (10 nL slotted pins, V&P Scientific, San Diego, CA). Following addition of compound, the plates are incubated at 37 degrees C for 72 hours. CellTiter-Glo (2.5 µL/well) is then added, and the plates are read in a ViewLux reader (Perkin-Elmer, clear luminescence filter, 1 second exposure, 1x binning) following a 10 minute incubation. All cells are dispensed in DMEM phenol-red free media containing 10% FBS.
Library plates were screened starting from the lowest and proceeding to the highest concentration. Vehicle-only plates, with DMSO being pin-transferred to columns 5-48, will be inserted uniformly at the beginning and the end of each library in order to monitor and record any shifts in the background, which can be affected by reagent dispensers or loss in enzyme activity over time. Screening data will be corrected, normalized, and concentration-effect relationships will be derived by using publicly-available NCGC, NCATS curve fitting algorithms (http://ncgc.nih.gov/pub/openhts).
% is scaled to controls: 0 for no effect and ±100 for the full control effect; potency is read from the fitted curve at half-maximal effect.

Compound | activity change, negative = cytotoxicity | Potency
C=CCNC(=O)c1ccccc1NC(=O)c1ccc(Cl)c(S(=O)(=O)Nc2cccc(C)c2C)c1 | – | 2.91 µM (active)
CCCC/C=C/c1cccc2nncn12 | 5.91% | –
Cc1[nH]c2c(C(=O)N3CCCC(CCC(=O)NCc4ccccc4F)C3)cccc2c1C (stereo unspecified) | – | 16.4 µM (active)
COc1cc2nnn(-c3ccncc3)c2cc1OC | -1.5% | –
CCCC12CN3CC(CCC)(CN(C1)C3c1c[nH]c3ccc(OC)cc13)C2=O (stereo unspecified) | 2.68% | –
COc1ccc(C(C)(NC(C)=O)c2nc(-c3ccc(S(C)(=O)=O)cc3)cs2)cc1 (stereo unspecified) | 1.16% | –
Cc1ccccc1-c1nc(CS(=O)(=O)CC(=O)Nc2cc(Cl)cc(Cl)c2)c(C)o1 | 0% | –
CCCCNC(=O)c1ccccc1NC(=O)c1ccccc1N(C)S(C)(=O)=O | – | 23.1 µM (active)
O=C(NNC(=O)c1ccc(-c2ccccc2)cc1)Nc1ccccc1 | -17% | –
O=C(NNC(=O)C1CCN(c2ncccn2)CC1)c1ccccc1 | 1.32% | –
CS(=O)(=O)c1cccc(-c2ccc3nncn3c2)c1 | -2.98% | –
Cc1ccc(C)c(C(O)c2ncc(-c3cccc4ccccc34)[nH]2)c1 (stereo unspecified) | 3.86% | –
Cc1oc(C)c2c(=O)cc(-c3ccc4c(c3)OCO4)cc(OC(=O)c3ccc(Cl)cc3)c12 | 17.3% | –
CCOC(=O)C1C(=O)C=C(c2ccc(OC)cc2)CC1c1ccco1 (stereo unspecified) | – | 11.6 µM (active)
CNC(=S)N/N=C/c1cn(Cc2ccc(C)cc2)c2ccccc12 | – | 16.4 µM (active)
C=CCn1c(CCc2ccc(OC(C)C)cc2)n[nH]c1=S | -20.5% | –
O=C1NC(Cc2ccccc2)c2nc3ccc(Br)cc3c(=O)n2-c2cc3ccccc3cc21 (stereo unspecified) | -22.4% | –
COC(C(=O)NCc1ccccc1C)c1ccccc1 (stereo unspecified) | -24.3% | –
O=C(NCc1ccc(Cl)cc1)NCc1ccc(Cl)cc1 | 9.02% | –
CN(c1ccccc1)S(=O)(=O)c1ccc(Cl)c(C(=O)OCC(=O)NCc2ccco2)c1 | 2.26% | –
CC(=O)c1c(C)[nH]c(C(=O)COC(=O)c2cccs2)c1C | 0% | –
Cc1ccc(-n2ncc3c(N4CCC(C(N)=O)CC4)ncnc32)cc1 | -12.2% | –
CCN(CC)c1cc(NC2CCCCC2)c2c3c(onc13)-c1ccccc1C2=O | 25.8% | –
CSCCC(NC(=O)c1ccccc1)C(=O)N1CCCCCCC1 (stereo unspecified) | 0.0799% | –
O=C(COC(=O)c1cncc(Br)c1)Nc1ccc(S(=O)(=O)N2CCOCC2)cc1 | 19.1% | –
COc1cc(Cl)c(C)cc1Nc1nnc(-n2nc(C)cc2C)c2ccccc12 | -12.2% | –

From PubChem BioAssay AID1347076 (National Center for Advancing Translational Sciences (NCATS), 2019)
